Screening data: PubChem, National Center for Advancing Translational Sciences (NCATS)
The list is not random: actives were taken first. Their share in the collection is about 19%.
DT40 TDP1 no CPT – qHTS for Inhibitors of human tyrosyl-DNA phosphodiesterase 1 (TDP1): qHTS in cells in absence of CPT; Potency, µM (titrated, usually from 46.2 µM), inactives show at the top dose activity change, negative = growth inhibition, usual class: inhibitors; DT40 Tdp1-/- hTDP1 cells, no CPT, ATP luminescence, 48 h; hit rate 15% among 420,000; AID 686978, 2013; further: potency means the concentration at half of the fitted maximal effect; on the % scale 0 is the no-effect control and ±100 the full control effect; nearly all actives have a fitted effect of over 55% in size
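Cells were dispensed at 400 per well, compounds added by pin tool, plates incubated ≥48 hr at 37 °C, then CellTiter-Glo added for 30 min at room temperature before luminescence reading. Line: DT40 Tdp1-/- complemented with hTDP1; camptothecin omitted.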
IL1B secr inh – blocks inflammasome-driven IL-1 beta release; THP-1 LPS/ATP IL-1B secretion, AlphaLISA, 16 h; stronger effect = lower value; activity change, % at 57.5 µM; hit rate 4.7% among 360,000; in the data active means activity change below about -50%; inconclusive means mostly about -30% to -49%; further: on the % scale 0 is the no-effect control and ±100 the full control effect
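THP-1 cells pretreated 1 hr with compounds (up to 57.5 uM final), then stimulated with LPS (250 ng/mL final) plus ATP (1.25 mM final); secreted IL-1B measured by AlphaLISA after 16 hr, decreased signal indicating inhibition.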
TGFb SMAD3 inh – TGF-b pathway inhibition; HepG2 CAGA-GFP TGF-b/SMAD3 reporter, GFP fluorescence, 18 h; TGF-beta stimulated, 500 pg/mL final; Potency, µM (highest dose often 46.1 µM), for the others: at the highest dose activity, negative = inhibition, most hits filed as inhibitors; hit rate 1.2% among 410,000; further: potency means the concentration at half of the fitted maximal effect; on the % scale 0 is the no-effect control and ±100 the full control effect; nearly all actives have a fitted effect of over 65% in size
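Smad-responsive CAGA-GFP expression was quantified in HEPG2 cells exposed to compounds and 500 pg/mL final TGF-beta for 18 h at 37 degrees C; unstimulated wells defined full inhibition.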
HepG2 viability – HepG2 cytotoxicity, counter-screen for TGF-b inhibitors; HepG2 CAGA-GFP viability, ATP luminescence, 18 h; Potency, µM (doses to about 46.1 µM), for the others: at the top dose activity change, negative = cytotoxicity, hits mostly cytotoxic; hit rate 0.76% among 410,000; further: potency means the concentration at half of the fitted maximal effect
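HepG2 CAGA-GFP cells (1000/well, DMEM with 1% FBS) received compound, then TGF-beta at 500 pg/mL final, and were incubated 18 hours at 37 degrees C. Viability was read by CellTiter-Glo luminescence. Media-only wells were set as complete cell-killing and DMSO as no toxicity.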
DT40 TDP1 CPT – DT40-hTDP1 cell growth loss with CPT; AID 686979; hit rate 12% among 420,000; chicken DT40 Tdp1-/-;hTDP1 cells + 20 nM CPT, ATP luminescence, 48 h; Potency, µM (series often up to 46.2 µM), inactives show at the top dose activity change, negative = growth inhibition, hits mostly inhibitors; further: potency means the concentration at half of the fitted maximal effect; on the % scale 0 is the no-effect control and ±100 the full control effect; nearly all actives have a fitted effect of over 55% in size
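Chicken DT40 Tdp1-/- cells complemented with human TDP1, 400 cells/well, exposed to compounds plus 20 nM camptothecin for at least 48 h at 37 C; viability read as ATP content by CellTiter-Glo luminescence.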
ASM inhibitor – human S-ASM enzyme inhibition | P17405 | placental ASM, HMU-PC fluorogenic substrate, 60 min | Potency, µM (series often up to 57.5 µM), for inactives: at the top dose activity change, negative = inhibition, hits mostly inhibitors | hit rate 0.006% among 340,000; further: potency means the concentration at half of the fitted maximal effect
Target sequence (P17405 47-631 limits assumed): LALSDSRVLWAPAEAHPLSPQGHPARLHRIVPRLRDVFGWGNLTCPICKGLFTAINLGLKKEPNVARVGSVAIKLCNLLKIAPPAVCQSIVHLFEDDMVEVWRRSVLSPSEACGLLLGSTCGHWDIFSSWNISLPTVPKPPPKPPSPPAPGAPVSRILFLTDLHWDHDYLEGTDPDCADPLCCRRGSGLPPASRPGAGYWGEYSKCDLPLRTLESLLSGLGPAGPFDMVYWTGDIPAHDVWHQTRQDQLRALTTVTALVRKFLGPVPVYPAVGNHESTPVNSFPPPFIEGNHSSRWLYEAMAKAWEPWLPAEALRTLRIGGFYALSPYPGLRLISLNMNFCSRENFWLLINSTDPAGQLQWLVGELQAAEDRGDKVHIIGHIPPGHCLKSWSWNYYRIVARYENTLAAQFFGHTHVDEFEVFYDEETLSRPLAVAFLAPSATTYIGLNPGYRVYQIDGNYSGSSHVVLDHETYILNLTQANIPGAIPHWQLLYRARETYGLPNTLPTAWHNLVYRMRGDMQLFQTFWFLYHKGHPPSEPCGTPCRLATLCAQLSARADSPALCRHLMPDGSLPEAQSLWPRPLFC
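Fluorogenic HMU-PC substrate (9 uM final) is turned over by placental ASM in 60 min at 37 C after a 10 min compound preincubation. Reaction ended by alkaline stop (pH 10), with fluorescence read at 386/447 nm.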
Active calls of the source: *. Unless noted, the call rests on the fitted dose curve; in most records, active means well fitted curve in the direction sought with a large enough effect; inconclusive means small, poorly fitted or top-dose-only effect, or another doubt; inactive means no such curve, though single readings can be large; an effect the other way counts as inactive or inconclusive.

COc1ccccc1N1CCN(S(=O)(=O)CCNC(=O)Cc2ccc(Cl)cc2)CC1 was read as DT40 TDP1 no CPT 23µM*, TGFb SMAD3 inh inconclusive, HepG2 viability -7% and DT40 TDP1 CPT inconclusive.
CC(c1c(O)c2ccccc2[nH]c1=O)C1(C)CCC(O)C(C)(C)O1 (stereo unspecified) was read as DT40 TDP1 no CPT inconclusive, IL1B secr inh 24, TGFb SMAD3 inh -3%, HepG2 viability 3%, DT40 TDP1 CPT inconclusive and ASM inhibitor 0%.
`COc1cccc(-c2sc3ccccc3c2-c2ccc(OCCN3CCCCC3)cc2)c1` gave DT40 TDP1 no CPT 18µM*, IL1B secr inh inconclusive, TGFb SMAD3 inh 1%, HepG2 viability -41%, DT40 TDP1 CPT inconclusive and ASM inhibitor inconclusive.
Screening N#Cc1ccc(CN2CCN(C(=O)c3cc(C4CC4)nn3-c3ccccc3)CC2)cc1 returned DT40 TDP1 no CPT 21µM*, IL1B secr inh -3, TGFb SMAD3 inh inconclusive, HepG2 viability -37%, DT40 TDP1 CPT 23µM* and ASM inhibitor 4%.
Screening COC(=O)CCC(=O)N1CN2CN(C(=O)CCC(=O)OC)CC([N+](=O)[O-])(C2)C1 returned DT40 TDP1 no CPT 20%, IL1B secr inh -4, TGFb SMAD3 inh -2%, HepG2 viability 14%, DT40 TDP1 CPT 4% and ASM inhibitor 0%.
Screening O=C(C1CC12CCN(Cc1cccc3cccnc13)CC2)N1CCN(Cc2cccs2)CC1 (stereo unspecified) returned DT40 TDP1 no CPT inconclusive and DT40 TDP1 CPT 1.6µM*.
For CSc1nc2ccc(Nc3nc(N4CCOCC4)nc(N4CCOCC4)n3)cc2s1 the results were DT40 TDP1 no CPT 16µM*, TGFb SMAD3 inh 24%, HepG2 viability -25%, DT40 TDP1 CPT 23µM* and ASM inhibitor -23%.
Screening CC(C)c1ccc(NC(=O)CSC2=Nc3ccccc3C3=NC(CCC(=O)NCc4ccco4)C(=O)N23)cc1 (stereo unspecified) returned DT40 TDP1 no CPT -4%, TGFb SMAD3 inh 15%, HepG2 viability -5% and DT40 TDP1 CPT -15%.
`N#C/C(=C(/O)c1cc2ccccc2o1)c1nc2ccccc2s1` gave DT40 TDP1 no CPT 13µM*, IL1B secr inh 0, TGFb SMAD3 inh inconclusive, HepG2 viability -1%, DT40 TDP1 CPT inconclusive and ASM inhibitor -5%.
Screening Cc1ccc(Cc2c(C)nc3nc(SCC(=O)NCCCN4CCCC4)nn3c2C)cc1 returned DT40 TDP1 no CPT -18%, IL1B secr inh -13, TGFb SMAD3 inh -1%, HepG2 viability 7%, DT40 TDP1 CPT 6% and ASM inhibitor 4%.
CCC(C)n1ncn(-c2ccc(N3CCN(c4ccc(OC[C@H]5CO[C@](Cn6cncn6)(c6ccc(Cl)cc6Cl)O5)cc4)CC3)cc2)c1=O (stereo partly specified) was read as DT40 TDP1 no CPT -27% and DT40 TDP1 CPT -14%.
Cc1ccc(C2=NC(=O)/C(=C/c3cc(O)c(O)c(Br)c3)S2)cc1 was read as DT40 TDP1 no CPT 16µM*, IL1B secr inh 33, TGFb SMAD3 inh 6%, HepG2 viability -23%, DT40 TDP1 CPT 18µM* and ASM inhibitor -16%.
For CC(C)NC(=O)N1Cc2cc(C(=O)NC3CCCC3)nc(-c3cccc(-c4cccnc4)c3)c2[C@@H]1CCO the results were DT40 TDP1 no CPT 13µM*, IL1B secr inh -13 and DT40 TDP1 CPT inconclusive.
Screening COc1ccccc1Nc1sc(C(=O)c2ccc(C)cc2C)c(N)c1S(=O)(=O)c1ccccc1 returned TGFb SMAD3 inh 2% and HepG2 viability -20%.
CCCN(CC(=O)Nc1ccccc1OC)C(=O)CNC(=O)c1ccc(C)s1 was read as DT40 TDP1 no CPT 1%, IL1B secr inh 0, TGFb SMAD3 inh -1%, HepG2 viability -7% and DT40 TDP1 CPT -1%.
`O=C(/C=C/c1ccco1)NC(=S)NNC(=O)c1ccco1` gave DT40 TDP1 no CPT 21µM*, IL1B secr inh 73, TGFb SMAD3 inh -7%, HepG2 viability -3%, DT40 TDP1 CPT 16µM* and ASM inhibitor -2%.
For COCc1cc(N2CCOCC2)nc(-c2ccccc2)n1 the results were DT40 TDP1 no CPT inconclusive, IL1B secr inh inconclusive, TGFb SMAD3 inh -9%, HepG2 viability -12%, DT40 TDP1 CPT 23µM* and ASM inhibitor 1%.
`CC(=O)Nc1ccc2nc(NC(=O)CS(=O)(=O)c3ccccc3)sc2c1` gave DT40 TDP1 no CPT -18%, IL1B secr inh 16, TGFb SMAD3 inh 11%, HepG2 viability -18%, DT40 TDP1 CPT -23% and ASM inhibitor -2%.
For C=CCNc1nc2ccccc2nc1NS(=O)(=O)c1ccc(OC)cc1 the results were DT40 TDP1 no CPT 1%, IL1B secr inh 21, TGFb SMAD3 inh 0%, HepG2 viability -4%, DT40 TDP1 CPT inconclusive and ASM inhibitor 39%.
CCC(C)NC(=O)c1csc2c1CCCCC2 (stereo unspecified) was read as DT40 TDP1 no CPT -9%, IL1B secr inh 10, TGFb SMAD3 inh -3%, HepG2 viability -12%, DT40 TDP1 CPT -9% and ASM inhibitor 6%.
Screening COC(=O)/C=c1/sc2nc3ccccc3n2c1=O returned DT40 TDP1 no CPT inconclusive, IL1B secr inh 10, TGFb SMAD3 inh 10%, HepG2 viability 4%, DT40 TDP1 CPT inconclusive and ASM inhibitor -1%.
O=C(c1coc(=O)c(Br)c1)N1CCC(C(O)(c2ccccc2)c2ccccc2)CC1 was read as DT40 TDP1 no CPT 1.8µM*, IL1B secr inh -17, TGFb SMAD3 inh 13%, HepG2 viability 5%, DT40 TDP1 CPT 0.65µM* and ASM inhibitor inactive.
`Cc1ccccc1OCC(O)Cn1c(N2CCCCC2)nc2c1c(=O)[nH]c(=O)n2C` (stereo unspecified) gave DT40 TDP1 no CPT 8.2µM*, IL1B secr inh 57, TGFb SMAD3 inh -14%, HepG2 viability -19%, DT40 TDP1 CPT inconclusive and ASM inhibitor 4%.
Cc1cccc(C(=O)NCC(c2ccco2)N2CCc3ccccc32)c1 (stereo unspecified) was read as DT40 TDP1 no CPT 15µM*, IL1B secr inh -58*, TGFb SMAD3 inh 0%, HepG2 viability 1%, DT40 TDP1 CPT inconclusive and ASM inhibitor -5%.
